High-throughput results: PubChem, National Center for Advancing Translational Sciences (NCATS)
POLH inh = qHTS for Inhibitors of Polymerase Eta; 390,000 compounds, 1.2% hits; Potency, µM (highest dose often 114 µM), hits mostly inhibitors; DNA polymerase eta (Homo sapiens), Q9Y253; recombinant Pol eta, fluorescent DNA replication assay
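Pol eta at 10 nM preincubated with compounds 15 min at room temperature; reaction started with fluorescent substrate (50 nM final) and read kinetically at 0 and 10 min.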
Pol kappa inh = qHTS for Inhibitors of Polymerase Kappa; DNA polymerase kappa (Homo sapiens), Q9UBT6; purified Pol kappa, fluorescent DNA synthesis assay, 10 min; Potency, µM (doses to about 107 µM), hits mostly inhibitors; 400,000 compounds, 0.53% hits; AID 588579, 2011
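50 nM final substrate added after 15 min RT preincubation of 10 nM Pol kappa with compound; fluorescence read at 0 and 10 min.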
Pol beta inh = qHTS Assay for Inhibitors of DNA Polymerase Beta | P06746 | Pol beta primer extension/strand displacement, fluorescence kinetic | Potency, µM (titrated, usually from 114 µM), usual class: inhibitors | 340,000 compounds, 1.3% hits
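Homogeneous kinetic assay of primer extension and strand displacement by 10 nM Pol beta, preincubated 15 min at room temperature with compound before 50 nM substrate (final) was added. Read at 0 and 10 min; four-parameter Hill fit.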
POLI inh = qHTS for Inhibitors of Polymerase Iota; Pol iota fluorescent replication assay, 10 min; Potency, µM (highest dose often 115 µM), hits mostly inhibitors; 390,000 compounds, 1% hits; AID 588590, 2011
Target sequence (Q9UNA4 whole entry, looked up): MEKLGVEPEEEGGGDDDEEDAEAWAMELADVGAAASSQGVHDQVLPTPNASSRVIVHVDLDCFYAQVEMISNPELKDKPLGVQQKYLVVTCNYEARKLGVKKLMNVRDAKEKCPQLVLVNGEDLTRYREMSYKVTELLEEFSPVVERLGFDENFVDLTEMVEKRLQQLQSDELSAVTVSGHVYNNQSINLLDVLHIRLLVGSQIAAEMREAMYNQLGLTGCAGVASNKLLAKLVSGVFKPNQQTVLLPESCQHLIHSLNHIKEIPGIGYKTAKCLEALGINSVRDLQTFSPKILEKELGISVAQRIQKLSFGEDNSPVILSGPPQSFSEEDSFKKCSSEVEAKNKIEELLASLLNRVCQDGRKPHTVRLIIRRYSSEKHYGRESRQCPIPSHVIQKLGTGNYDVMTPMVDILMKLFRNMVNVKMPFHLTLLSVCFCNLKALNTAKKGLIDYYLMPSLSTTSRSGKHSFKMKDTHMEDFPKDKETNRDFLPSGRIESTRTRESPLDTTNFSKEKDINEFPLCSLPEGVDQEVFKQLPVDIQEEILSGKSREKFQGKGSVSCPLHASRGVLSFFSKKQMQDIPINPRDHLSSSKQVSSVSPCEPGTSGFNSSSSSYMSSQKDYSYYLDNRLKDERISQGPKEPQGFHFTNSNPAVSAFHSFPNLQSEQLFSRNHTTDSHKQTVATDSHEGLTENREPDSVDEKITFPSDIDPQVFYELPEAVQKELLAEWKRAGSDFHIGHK
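Pol iota at 10 nM preincubated 15 min with compounds at room temperature; reaction started with fluorescent substrate, 50 nM final. Fluorescence read kinetically at 0 and 10 min; buffer-only wells as negative control.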
WRN helicase inh = qHTS for Inhibitors of WRN Helicase; 360,000 compounds, 0.46% hits; Potency, µM (titrated, usually from 114 µM), actives largely listed as inhibitors; Bifunctional 3'-5' exonuclease/ATP-dependent helicase WRN (Homo sapiens), Q14191; WRN helicase unwinding, fluorescent forked duplex, kinetic; further: nearly all actives have a fitted effect of over 55% in size
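Enzyme (20 nM final) and test compound sit together 15 min at room temperature before substrate addition. Substrate is a single-forked duplex oligonucleotide (100 nM) labelled with fluorophore and quencher, with 2 mM ATP; helicase unwinding raises red fluorescence, read kinetically.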
PI5P4K alpha inh = qHTS for Inhibitors of phosphatidylinositol 5-phosphate 4-kinase (PI5P4K). Phosphatidylinositol 5-phosphate 4-kinase type-2 alpha (Homo sapiens), P48426. PI5P4Kalpha enzyme, ADP-Glo luminescence, 60 min; hits give low values. max response, %. 330,000 compounds, 1.2% hits. AID 652105, 2013; active means max response of -50% or lower; inconclusive means between -30% and -50%; inactive means -30% or higher; further: value at the top dose of about 77 µM
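Luminescence from ADP-Glo served as readout of PI5P4Kalpha activity in a qHTS format. Reaction: enzyme, substrate, compound, ATP at 5 microM final, 60 min at RT.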
Large screens that a line does not name were inactive. In the library only some 2.8% were active in any assay of this set; here they are far more common. Unless noted, the call rests on the fitted dose curve; in most records, active means well fitted curve in the direction sought with a large enough effect; inconclusive means small, poorly fitted or top-dose-only effect, or another doubt; inactive means no such curve, though single readings can be large; an effect the other way counts as inactive or inconclusive.

COC(=O)C1=[N+]([O-])OC(C(=O)OC)C1c1c[nH]c2ccccc12 (stereo unspecified)	none (no result: PI5P4K alpha inh)
O=C(NCc1ccc(F)cc1)C1CCCN(c2cnccn2)C1 (stereo unspecified)	none
Cc1ccc(C)c(SCC(=O)Nc2ccc(S(=O)(=O)Nc3ncccn3)cc2)c1	POLH inh 50.1µM, Pol beta inh inconclusive, POLI inh inconclusive, PI5P4K alpha inh inconclusive
NN1C(=O)/C(=C2/Sc3ccccc3N2CCCS(=O)(=O)O)SC1=S	POLH inh 50µM, Pol beta inh 22µM, POLI inh inconclusive, PI5P4K alpha inh inconclusive
O=C1NCCc2onc(-c3ccc(Br)cc3)c21	none (no result: POLH inh, Pol kappa inh, Pol beta inh, POLI inh)
O=C(COc1ccc2oc(-c3ccccc3)cc(=O)c2c1)NCc1ccco1	POLH inh inconclusive, Pol beta inh 22µM, POLI inh inconclusive, WRN helicase inh inconclusive
CC(/C=C/c1ccccc1)=N/NC(=O)Cn1nnc(N)n1	none
COc1ccc(NC(=O)C2CCC(=O)N2C(=O)OCc2ccccc2)cc1 (stereo unspecified)	none
Cc1[nH]c2ccccc2c1/C=N/NC(=O)c1ccc(N)cc1	Pol beta inh 20µM
O=C(Nc1cc(Sc2ccccn2)cc([N+](=O)[O-])c1)c1ccc([N+](=O)[O-])cc1	POLH inh inconclusive, WRN helicase inh 32µM, PI5P4K alpha inh -75
N#CCC(=O)Nc1ccc(C(=O)OCC(=O)N=c2sccn2Cc2ccccc2Cl)cc1	POLH inh inconclusive, POLI inh inconclusive, PI5P4K alpha inh -53 (no result: Pol beta inh)
CC(Cc1ccccc1)N1C(=O)c2cccc([N+](=O)[O-])c2C1=O (stereo unspecified)	none
O=C(O)c1cccc(Cn2c(Cl)c(/C=N/NC(=O)c3cc4ccccc4cc3O)sc2=O)c1	POLH inh 6.3µM, Pol kappa inh 32µM, Pol beta inh 11µM, POLI inh 8.9µM, WRN helicase inh 40µM, PI5P4K alpha inh -73
O=C(CC1N=C2c3ccccc3N=C(SCc3ccc(F)cc3)N2C1=O)NCc1ccco1 (stereo unspecified)	Pol beta inh 50µM
O=C(COC(=O)c1ccc(Br)o1)NCc1ccc2c(c1)OCO2	none (no result: Pol beta inh)
Cc1occc1C(=O)NCc1ccco1	POLH inh inconclusive, Pol beta inh 32µM, POLI inh inconclusive, PI5P4K alpha inh inconclusive
Cc1ccc(C)c(S(=O)(=O)N2CCN(C(=O)/C=C/c3ccco3)CC2)c1	POLH inh 35.5µM, Pol kappa inh 50.1µM, POLI inh 28.2µM, PI5P4K alpha inh -61.1 (no result: Pol beta inh)
Cc1[nH]nc2c1C(c1ccsc1)C(C#N)=C(N)O2 (stereo unspecified)	PI5P4K alpha inh -60
O=c1cc(/N=C/c2coc3cc(Br)ccc3c2=O)[nH]c(=S)[nH]1	POLI inh inconclusive, PI5P4K alpha inh -83
Cc1noc(C)c1CCC(=O)N1CCCC(N2CCN(c3ccc(F)cc3)CC2)C1 (stereo unspecified)	none
CN(C)[C@@H]1C(=O)C(C(=O)NCN2CCCC2)=C(O)[C@@]2(O)C(=O)C3=C(O)c4c(O)cccc4[C@@](C)(O)C3CC12 (stereo partly specified)	Pol beta inh 0.5µM (no result: POLH inh, Pol kappa inh, POLI inh, WRN helicase inh, PI5P4K alpha inh)
CCOC(=O)/C=C/C(=O)Nc1cccc([N+](=O)[O-])c1	WRN helicase inh 35µM
Cc1nc(-c2ccncc2)sc1C(=O)Nc1ccc(Br)cc1	Pol beta inh 16µM
CCn1c(=O)n(-c2ccc(F)cc2)c(=O)c2sc3ccccc3c21	none (no result: WRN helicase inh, PI5P4K alpha inh)
Oc1ccc(-c2csc(Nc3cccc4ccccc34)n2)cc1O	POLH inh 16µM, Pol kappa inh 50µM, Pol beta inh inconclusive, POLI inh 14µM, PI5P4K alpha inh -55
Fc1cccc(-n2ncc3c2ncn2nc(Cc4ccccc4)nc32)c1	none (no result: POLH inh, WRN helicase inh, PI5P4K alpha inh)
Cc1cc(-c2cc(-c3ccc(Cl)cc3)nc(N)c2C#N)co1	POLH inh inconclusive, Pol beta inh inconclusive, POLI inh inconclusive, WRN helicase inh inconclusive, PI5P4K alpha inh -69
O=c1c2c([N+](=O)[O-])cc([N+](=O)[O-])cc2sn1Cc1ccccc1	WRN helicase inh 20µM, PI5P4K alpha inh -80
COc1ccc2c(c1)c(=O)oc1cc(O)ccc12	none
Cc1cc(CNC[C@H]2O[C@@H](n3cnc(C(N)=O)n3)[C@H](O)[C@@H]2O)c(C)n1-c1cccnc1	none (no result: Pol beta inh)
Cc1ccc(-c2[nH]nc3c2C(c2ccsc2)C(C#N)=C(N)O3)cc1 (stereo unspecified)	PI5P4K alpha inh -52
O=C(Nc1ccncc1)c1ccc(Cl)c(S(=O)(=O)N2CCc3ccccc32)c1	none (no result: Pol beta inh)
COc1ccccc1OCC(=O)Nc1sc2c(c1C(N)=O)CCC2	POLH inh inconclusive, Pol kappa inh inconclusive, POLI inh inconclusive, PI5P4K alpha inh inconclusive (no result: Pol beta inh)
COc1ccccc1C(=O)OCc1cc(=O)n2nc(C3CCCCC3)sc2n1	POLH inh inconclusive (no result: WRN helicase inh, PI5P4K alpha inh)
CC(Cc1c[nH]c2ccccc12)C(=O)O (stereo unspecified)	Pol kappa inh inconclusive, Pol beta inh 7.1µM
COc1ccc2cc(C(=O)N/N=C/c3cc(OC)c(OC)c(OC)c3)[nH]c2c1	POLH inh inconclusive, Pol beta inh 10µM, POLI inh inconclusive
CC(=O)c1ccc(NC(=O)c2ccc3c(c2)C(=O)N(c2ccccn2)C3=O)cc1	none
Cc1ccc(C)c(NC(=O)c2nc(S(=O)(=O)Cc3ccc(F)cc3)ncc2Cl)c1	POLH inh 89µM, Pol beta inh 32µM, POLI inh inconclusive (no result: WRN helicase inh, PI5P4K alpha inh)
O=C(O)c1cccc(NC(=O)c2ccc(N3C(=O)c4ccc(C(=O)Nc5cccc(C(=O)O)c5)cc4C3=O)cc2)c1	PI5P4K alpha inh -51
O=C(Cc1c(F)cccc1Cl)Nc1cccc(S(=O)(=O)NC2=NCCCCC2)c1	none (no result: Pol beta inh)
O=c1cc(O)c2ccc(O)cc2o1	PI5P4K alpha inh -50.4
Cc1ccc(OCC(=O)Nc2cccc(C(=O)OCc3cc(=O)n4cc(C)sc4n3)c2)cc1	none (no result: WRN helicase inh, PI5P4K alpha inh)
COCCn1c(C)cc(C(=O)COC(=O)c2ccc3ncsc3c2)c1C	POLH inh inconclusive, Pol beta inh inconclusive, POLI inh inconclusive, PI5P4K alpha inh -58
CN1C(=O)C2(NC(=O)c3ccccc3N2C)c2ccccc21 (stereo unspecified)	none
C#CNC(=O)C1(CC=C)CCNCC1	none (no result: Pol beta inh)
Fc1ccc(N=C2NN=C(c3cc(F)ccc3F)CS2)cc1	none
O=C(Cc1ccc(Cl)c(Cl)c1)Nc1ccc(S(=O)(=O)Nc2ncccn2)cc1	none
CCc1nc(SCC(=O)Nc2nccs2)c2oc3ccccc3c2n1	POLH inh inconclusive, Pol beta inh 16µM, POLI inh 32µM, WRN helicase inh inconclusive
